Data taken from PubChem BioAssay (NCATS).
Results filed as inconclusive are left out. Where a call stands in place of a potency, no number is given. Values without a mark were called inactive. Calls of active or inactive are those of the source. Unless noted, the call rests on the fitted dose curve.

How the values were obtained:
[1] = qHTS for Inhibitors of the Functional Ribonucleoprotein Complex (vRNP) of Lassa (LASV) Arenavirus: LASV Primary Screen - GLuc reporter signal (AID 1347082; calls by dose curve; tested in HEK293 reporter line; further: nearly all actives have a fitted effect of over 60% in size; on activity change, negative = inhibition: series mostly up to about 57 µM)
[2] = qHTS for Inhibitors of the Functional Ribonucleoprotein Complex (vRNP) of Lassa (LASV) Arenavirus: Viability assay - alamar blue signal for LASV Primary Screen (AID 1347083; calls by dose curve; tested in HEK293 reporter line; further: nearly all actives have a fitted effect of over 80% in size; on activity change, negative = reduced viability: series mostly up to about 57 µM)
[3] = qHTS for Inhibitors of the Functional Ribonucleoprotein Complex (vRNP) of Lymphocytic Choriomeningitis Arenaviruses (LCMV): Viability assay - alamar blue signal for LCMV Primary Screen (AID 1347085; calls by dose curve; tested in HEK293 reporter line; further: nearly all actives have a fitted effect of over 80% in size; on activity change, negative = lower viability: series mostly up to about 57 µM)
[4] = molecular target: Nucleoprotein (Lymphocytic choriomeningitis virus (strain Armstrong)) (UniProt P09992); experiment: qHTS for Inhibitors of the Functional Ribonucleoprotein Complex (vRNP) of Lymphocytic Choriomeningitis Arenaviruses (LCMV): LCMV Primary Screen - GLuc reporter signal (AID 1347086); further: nearly all actives have a fitted effect of over 70% in size; on activity change, negative = inhibition: series mostly up to about 57 µM
Chain of Nucleoprotein (Lymphocytic choriomeningitis virus (strain Armstrong)) (P09992 whole entry, looked up): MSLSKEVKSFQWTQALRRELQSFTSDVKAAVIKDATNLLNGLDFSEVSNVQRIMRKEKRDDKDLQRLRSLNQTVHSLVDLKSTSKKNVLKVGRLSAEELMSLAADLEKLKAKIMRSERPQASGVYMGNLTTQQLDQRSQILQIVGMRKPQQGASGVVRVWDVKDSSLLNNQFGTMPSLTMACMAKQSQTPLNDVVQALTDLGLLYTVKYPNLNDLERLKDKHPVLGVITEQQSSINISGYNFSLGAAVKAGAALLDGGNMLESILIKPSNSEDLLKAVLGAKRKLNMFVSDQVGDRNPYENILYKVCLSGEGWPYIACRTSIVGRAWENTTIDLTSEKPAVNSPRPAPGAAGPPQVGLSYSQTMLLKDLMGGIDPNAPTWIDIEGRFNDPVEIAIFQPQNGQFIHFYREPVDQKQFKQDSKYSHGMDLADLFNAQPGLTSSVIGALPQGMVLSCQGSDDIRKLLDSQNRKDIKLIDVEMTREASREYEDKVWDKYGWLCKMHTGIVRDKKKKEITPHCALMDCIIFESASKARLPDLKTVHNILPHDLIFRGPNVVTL
Potency means the concentration at half of the fitted maximal effect.

Structure (SMILES)	Potency [1]	Potency [2]	Potency [3]	Potency [4]	activity change, negative = inhibition [1]	activity change, negative = reduced viability [2]	activity change, negative = lower viability [3]	activity change, negative = inhibition [4]
CC(=O)OC[C@]1(OC(C)=O)C[C@@]23CC[C@H]4[C@@](C)(CCC[C@@]4(C)C(=O)O)[C@@H]2CC[C@@H]1C3	inactive	inactive	inactive	inactive				
C[C@H]1[C@H](C)CC[C@]2(C)CC[C@]3(C)C(=CC(=O)C4[C@@]5(C)CC[C@H](O)C(C)(C)C5CC[C@]43C)[C@H]12 (stereo not given in full)	inactive	inactive	inactive	inactive				
CC1(C)C[C@H]2C3=CCC4[C@@]5(C)CC[C@H](O)[C@](C)(CO)C5CC[C@@]4(C)[C@]3(C)C[C@H]3O[C@@H]1[C@H](O)[C@]32CO (stereo not given in full)	inactive	inactive	inactive	inactive				
C=C[C@@H]1CN2CC[C@@H]1C[C@H]2[C@H](O)c1ccnc2ccc(OC)cc12	inactive	inactive	inactive	inactive				
C[C@]12CC[C@H](O)CC1=CCC1C2CC[C@@]2(C)C1C[C@@H](O)[C@@H]2O (stereo not given in full)	inactive	inactive	inactive	inactive				
C=CCc1ccc(O)c(-c2cc(CC=C)ccc2O)c1	inactive	inactive	inactive	inactive				
CC(C)OC(=O)c1ccccc1	inactive	inactive	inactive	inactive				
COC1[C@@H](O[C@@H]2O[C@H](C)[C@@H](O[C@H]3C[C@@](C)(O)[C@H](OC(=O)CC(C)C)[C@H](C)O3)[C@H](N(C)C)[C@H]2O)[C@@H](CC=O)C[C@@H](C)[C@@H](O)/C=C/C=C/C[C@@H](C)OC(=O)C[C@H]1OC(C)=O (stereo not given in full)	inactive	inactive	inactive	inactive				
COC1=CC(=O)CC(C)C12Oc1cc(OC)cc(OC)c1C2=O (stereo not given)	inactive	inactive	inactive	inactive				
C=C[C@]1(C)Cc2occ(C)c2C[C@H]1C(=C)C(=O)O	inactive	inactive	inactive	inactive				
CC1=CCC[C@@H]2[C@@](C)(CC/C(C)=C/C(=O)O)[C@H](C)CC[C@@]12C	inactive	inactive	inactive	inactive				
O=C1CCCC2[C@@H]3CCC[N@+]4([O-])CCC[C@H](CN12)C34 (stereo not given in full)	inactive	inactive	inactive	inactive				
O=C(O)/C=C/c1ccc2c(c1)OCO2	inactive	inactive	inactive	inactive				
Cc1ccc2c(c1)C(=O)c1ccccc1C2=O	inactive	inactive	inactive	inactive				
C[C@H]1CC[C@@H]2[C@@H](C)[C@H]3C(C[C@H]4C5CC[C@H]6C[C@@H](O)CC[C@]6(C)C5CC[C@]34C)N2C1 (stereo not given in full)	inactive	inactive	inactive	inactive				
O=C(O)CCC/C=C\C/C=C\C=C\[C@@H](O)C/C=C\CCCCCO					7.21% [at 0.757 µM]	9.56% [at 0.757 µM]	9.51% [at 0.757 µM]	12.9% [at 0.757 µM]
Cn1cnc(-c2cc3nccc(Oc4ccc(NC(=S)NC(=O)Cc5ccccc5)cc4F)c3s2)c1	inactive	inactive	inactive	inactive				
COc1ccc2c(c1)C(=O)CC(c1ccc(OC)c(OC)c1)O2 (stereo not given)	inactive	inactive	inactive	inactive				
COc1cc(C2OCC3C(c4ccc(OC5OC(CO)C(O)C(O)C5O)c(OC)c4)OCC23)ccc1O (stereo not given)	inactive	inactive	inactive	inactive				
COc1cc(C)ccc1C(C)C	inactive	inactive	inactive	inactive				

Structure (SMILES)	Potency [1]	Potency [2]	Potency [3]	Potency [4]	activity change, negative = inhibition [1]	activity change, negative = reduced viability [2]	activity change, negative = lower viability [3]	activity change, negative = inhibition [4]
O=C(OCCc1ccccc1)c1ccccc1	inactive	inactive	inactive	inactive				
Cc1ccc(-c2ccccc2)cc1	inactive	inactive	inactive	inactive				
CC(=O)c1ccccc1O	inactive	inactive	inactive	inactive				
CCC(C)C(=O)OCCc1ccccc1 (stereo not given)	inactive	inactive	inactive	inactive				
COC(=O)C1C(O)CC2CCC1N2C (stereo not given)	inactive	inactive	inactive	inactive				
CCCCCCCCC1OC1CCCCCCCC(=O)O (stereo not given)	inactive	inactive	inactive	inactive				
CC(=O)c1c(O)cccc1O	inactive	inactive	inactive	inactive				
C/C=C(\C)C(=O)O[C@H](c1cc2ccc(=O)oc2cc1OC)[C@@H](O)C(C)(C)O	inactive	inactive	inactive	inactive				
c1ccc2nc(-c3ccc4c(c3)OCO4)ccc2c1	inactive	inactive	inactive	inactive				
NC1=N[C@H](O)[C@H]2C3O[C@]4(O)O[C@H](C(O)[C@@]2(N1)[C@@H]4O)C3(O)CO (stereo not given in full)	inactive	inactive	inactive	inactive				
COc1cc(C(=O)O[C@@H]2CC3CC[C@]2(C)C3(C)C)ccc1O	inactive	inactive	inactive	inactive				
COc1cc(O)c2c(=O)c3c(O)ccc(O)c3oc2c1	inactive	inactive	inactive	inactive				
COc1ccc(-c2coc3cc(O)ccc3c2=O)cc1OC	inactive	inactive	inactive	inactive				
CCCCCCCCCCCCC	inactive	inactive	inactive	inactive				
COC(C)(C)[C@@H](O)COc1c2ccoc2cc2oc(=O)ccc12	inactive	inactive	inactive	inactive				
COC(=O)c1c(C)cc(O)c(C)c1O	inactive	inactive	inactive	inactive				
CC(Cc1c[nH]c2ccccc12)C(=O)O (stereo not given)	inactive	inactive	inactive	inactive				
C=CC(O)CCCCC (stereo not given)	inactive	inactive	inactive	inactive				
CO[C@H]1[C@@H](OC)CC(OC2OC(CO)C(O)C(O)C2O)/C(=C\C#N)[C@@H]1O (stereo not given in full)	inactive	inactive	inactive	inactive				
Cc1csc(NC(=O)c2sc3nc4c(c(C(F)(F)F)c3c2N)CCC4)n1	inactive	inactive	inactive	inactive				

Structure (SMILES)	Potency [1]	Potency [2]	Potency [3]	Potency [4]	activity change, negative = inhibition [1]	activity change, negative = reduced viability [2]	activity change, negative = lower viability [3]	activity change, negative = inhibition [4]
COc1ccc(C[C@H]2c3cc(O)c(OC)cc3CC[N+]2(C)[O-])cc1O (stereo not given in full)	inactive	inactive	inactive	inactive				
C=C(C)C1Cc2cc3ccc(=O)oc3cc2O1 (stereo not given)	inactive	inactive	inactive	inactive				
OC[C@H]1O[C@@H](O[C@@H]2OC=C[C@H]3[C@H](O)[C@@H]4O[C@]4(CO)[C@@H]23)[C@H](O)[C@@H](O)[C@@H]1O	inactive	inactive	inactive	inactive				
COc1c2c(nc3occc13)C(CC=C(C)C)(OC)C(OC(C)=O)CC2 (stereo not given)	inactive	inactive	inactive	inactive				
CC1=CC(=O)C2=C(C)C[C@@H]3OC(=O)[C@@H](C)[C@H]3C=C12	inactive	inactive	inactive	inactive				
CCCCCCCC1CCC(=O)O1 (stereo not given)	inactive	inactive	inactive	inactive				
CC(=O)O[C@@H]1[C@H]2CC[C@@H]3[C@]1(C[C@@H](OC(C)=O)[C@@]1(O)C([C@@H]4O[C@@H]4C1(C)C)[C@]3(C)O)C[C@@]2(C)O (stereo not given in full)	inactive	inactive	inactive	inactive				
O=C(/C=C/c1ccc(O)cc1)OCc1occc(=O)c1O[C@@H]1OC(CO)[C@@H](O)[C@H](O)[C@@H]1O (stereo not given in full)	inactive	inactive	inactive	inactive				
O=C(c1ccccc1)N1CCCCC1	inactive	inactive	inactive	inactive				
CC(C)(COP(=O)(O)OP(=O)(O)OC[C@H]1O[C@@H](n2cnc3c(N)ncnc32)[C@H](O)[C@@H]1OP(=O)(O)O)[C@H](O)C(=O)NCCC(=O)NCCS	inactive	inactive	inactive	inactive				
COc1cc2c(cc1O)C(Cc1ccc(O)cc1)[N+](C)(C)CC2 (stereo not given)	inactive	inactive	inactive	inactive				
COC(=O)C(O)C(O)(CCC(C)C)C(=O)OC1C(OC)=CC23CCCN2CCc2cc4c(cc2C13)OCO4 (stereo not given)	inactive	inactive	inactive	inactive				
CCN(CC)CCNC(=O)c1c(C)[nH]c(C=C2C(=O)Nc3ccc(F)cc32)c1C	44.4 µM (active)	7.89 µM (active)	49.8 µM (active)	44.4 µM (active)				
CCCc1ccc(OC)cc1	inactive	inactive	inactive	inactive				
CC1(C)C(CO)=CC(=O)C2=C1SCC(=O)N2	inactive	inactive	inactive	inactive				
CC(O)[C@H]1CC[C@H]2[C@@H]3CC[C@H]4C[C@@H](O)CC[C@]4(C)[C@H]3C(=O)C[C@]12C (stereo not given in full)	inactive	inactive	inactive	inactive				
C=CC1CN2CCC1CC2C(O)c1ccnc2ccc(OC)cc12 (stereo not given)	inactive	inactive	inactive	inactive				
ON=Cc1ccnc2ccccc12	inactive	inactive	inactive	inactive				
CCCCCCCCC(=O)OCC	inactive	inactive	inactive	inactive				
CC1OC(Oc2ccc3ccc(=O)oc3c2-c2c(O)ccc3cc(Oc4ccc5ccc(=O)oc5c4)c(=O)oc23)C(O)C(O)C1O (stereo not given)	inactive	inactive	inactive	inactive				
